Results filed as inconclusive are left out. Calls of active or inactive are those of the source. Calls follow the shape of the dose curve; as a rule, active = well fitted curve in the direction sought with a large enough effect; inconclusive = small, poorly fitted or top-dose-only effect, or another doubt; inactive = no such curve, though single readings can be large; an effect the other way counts as inactive or inconclusive.
What was measured:
[1] = molecular target: ATP-dependent 6-phosphofructokinase (Trypanosoma brucei brucei) (UniProt O15648); experiment: qHTS Assay to Find Inhibitors of T. brucei phosphofructokinase: hit validation (AID 492961);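 also: luminescence reports ADP formed as PFK phosphorylates fructose-6-phosphate with ATP; % is scaled to controls: 0 for no effect and ±100 for the full control effect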
How it was run: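 ADP-Glo luminescence read-out of ADP formed by 1.25 nM PFK from 0.1 mM ATP and 0.5 mM F6P (TEA pH 8.0, 45 min, RT). Compounds titrated; activity normalized to no-enzyme and full-enzyme controls.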

[2] = molecular target: Ubiquitin carboxyl-terminal hydrolase 1 (Homo sapiens) (UniProt O94782); experiment: Inhibitors of USP1/UAF1: Pilot qHTS (AID 504865);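 also: rhodamine fluorescence freed from ubiquitin-rhodamine substrate followed over time; top concentration of the series differs between compounds; % is scaled to controls: 0 for no effect and ±100 for the full control effect; nearly all actives have a fitted effect of over 35% in size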
How it was run: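 USP1/UAF1 complex (1nM) preincubated with compound 15 min at room temperature, then Ub-Rho substrate (150nM final) added. Fluorescence read kinetically at 480/540 nm, 6 reads every 60 seconds. Buffer: 50mM HEPES pH 7.8, 0.5mM EDTA, 0.1 mg/ml BSA, 1mM TCEP, 0.01% Tween-20.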

[3] = molecular target: Luciferin 4-monooxygenase (Photinus pyralis) (UniProt P08659); experiment: Biochemical firefly luciferase enzyme assay for NPC (AID 624030);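 also: purified P. pyralis luciferase at 10 nM with luciferin and ATP substrate; 0% = DMSO and -100% = full luciferase inhibition by PTC124 control; nearly all actives have a fitted effect of over 70% in size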
How it was run: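 Direct inhibition of firefly luciferase enzyme (10 nM final, 50 mM Tris Acetate) assessed by luminescence within 5 minutes. Percent activity scaled between DMSO and PTC124 positive control, with concentration-effect curves classified by fit quality and response.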

[4] = qHTS profiling for inhibitors of Plasmodium falciparum proliferation (AID 504749);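 also: 0% = DMSO vehicle and full inhibition = artemisinin control; nearly all actives have a fitted effect of over 60% in size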; conditions: P. falciparum in erythrocytes, SYBR Green DNA, 72 h, at 28.7 µM (top of the series)
How it was run: (§1)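 Infected RBCs, 0.3% parasitemia/2.5% Hct final; cpd 72 h, 37 C, 5% CO2; lysis buffer with saponin/triton/SYBR Green I, o/n RT dark; FI 485/535; norm. to artemisinin (0.29 uM) and DMSO.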

ATS189 = experiment: as above; conditions: P. falciparum in erythrocytes, SYBR Green DNA, 72 h; series mostly up to 28.7 µM
How it was run: as §1

C2A = experiment: as above; conditions: P. falciparum in erythrocytes, SYBR Green DNA, 72 h; series mostly up to 28.7 µM
How it was run: as §1

CP191 = experiment: as above; conditions: P. falciparum in erythrocytes, SYBR Green DNA, 72 h; series mostly up to 28.7 µM
How it was run: as §1

CP192 = experiment: as above; conditions: P. falciparum in erythrocytes, SYBR Green DNA, 72 h; series mostly up to 28.7 µM
How it was run: as §1

CP201 = experiment: as above; conditions: P. falciparum in erythrocytes, SYBR Green DNA, 72 h; series mostly up to 28.7 µM
How it was run: as §1

CP215 = experiment: as above; conditions: P. falciparum in erythrocytes, SYBR Green DNA, 72 h; series mostly up to 28.7 µM
How it was run: as §1

CP237 = experiment: as above; conditions: P. falciparum in erythrocytes, SYBR Green DNA, 72 h; series mostly up to 28.7 µM
How it was run: as §1

CP238 = experiment: as above; conditions: P. falciparum in erythrocytes, SYBR Green DNA, 72 h; series mostly up to 28.7 µM
How it was run: as §1

CP268 = experiment: as above; conditions: P. falciparum in erythrocytes, SYBR Green DNA, 72 h; series mostly up to 28.7 µM
How it was run: as §1

CP269 = experiment: as above; conditions: P. falciparum in erythrocytes, SYBR Green DNA, 72 h; series mostly up to 28.7 µM
How it was run: as §1

CP286 = experiment: as above; conditions: P. falciparum in erythrocytes, SYBR Green DNA, 72 h; series mostly up to 28.7 µM
How it was run: as §1

CP325 = experiment: as above; conditions: P. falciparum in erythrocytes, SYBR Green DNA, 72 h; series mostly up to 28.7 µM
How it was run: as §1

CP329 = experiment: as above; conditions: P. falciparum in erythrocytes, SYBR Green DNA, 72 h; series mostly up to 28.7 µM
How it was run: as §1

FAB9 = experiment: as above; conditions: P. falciparum in erythrocytes, SYBR Green DNA, 72 h; series mostly up to 28.7 µM
How it was run: as §1

JCK = experiment: as above; conditions: P. falciparum in erythrocytes, SYBR Green DNA, 72 h; series mostly up to 28.7 µM
How it was run: as §1

PC49 = experiment: as above; conditions: P. falciparum in erythrocytes, SYBR Green DNA, 72 h; series mostly up to 28.7 µM
How it was run: as §1

Ubiquitin carboxyl-terminal hydrolase 1 (Homo sapiens), sequence (O94782 whole entry, looked up): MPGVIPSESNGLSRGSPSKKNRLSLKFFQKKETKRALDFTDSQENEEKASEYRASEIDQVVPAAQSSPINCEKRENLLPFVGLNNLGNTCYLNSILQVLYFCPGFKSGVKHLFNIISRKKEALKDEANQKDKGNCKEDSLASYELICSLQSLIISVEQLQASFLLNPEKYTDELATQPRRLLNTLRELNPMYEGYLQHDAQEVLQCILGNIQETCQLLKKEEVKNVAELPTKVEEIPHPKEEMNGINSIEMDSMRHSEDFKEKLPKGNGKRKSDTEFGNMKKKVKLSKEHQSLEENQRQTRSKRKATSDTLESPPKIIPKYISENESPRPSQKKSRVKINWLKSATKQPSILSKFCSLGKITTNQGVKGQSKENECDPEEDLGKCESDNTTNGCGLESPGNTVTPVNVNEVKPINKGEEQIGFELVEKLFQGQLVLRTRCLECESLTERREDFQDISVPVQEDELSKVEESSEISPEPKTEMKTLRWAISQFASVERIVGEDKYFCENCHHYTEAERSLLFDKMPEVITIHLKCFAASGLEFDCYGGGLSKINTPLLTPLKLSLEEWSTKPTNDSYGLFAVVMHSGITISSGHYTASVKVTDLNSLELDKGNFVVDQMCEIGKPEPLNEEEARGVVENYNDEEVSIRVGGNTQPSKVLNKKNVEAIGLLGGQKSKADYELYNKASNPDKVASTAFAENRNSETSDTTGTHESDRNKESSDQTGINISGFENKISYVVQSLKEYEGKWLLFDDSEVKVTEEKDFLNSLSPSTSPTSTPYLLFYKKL
Luciferin 4-monooxygenase (Photinus pyralis), sequence (P08659 whole entry, looked up): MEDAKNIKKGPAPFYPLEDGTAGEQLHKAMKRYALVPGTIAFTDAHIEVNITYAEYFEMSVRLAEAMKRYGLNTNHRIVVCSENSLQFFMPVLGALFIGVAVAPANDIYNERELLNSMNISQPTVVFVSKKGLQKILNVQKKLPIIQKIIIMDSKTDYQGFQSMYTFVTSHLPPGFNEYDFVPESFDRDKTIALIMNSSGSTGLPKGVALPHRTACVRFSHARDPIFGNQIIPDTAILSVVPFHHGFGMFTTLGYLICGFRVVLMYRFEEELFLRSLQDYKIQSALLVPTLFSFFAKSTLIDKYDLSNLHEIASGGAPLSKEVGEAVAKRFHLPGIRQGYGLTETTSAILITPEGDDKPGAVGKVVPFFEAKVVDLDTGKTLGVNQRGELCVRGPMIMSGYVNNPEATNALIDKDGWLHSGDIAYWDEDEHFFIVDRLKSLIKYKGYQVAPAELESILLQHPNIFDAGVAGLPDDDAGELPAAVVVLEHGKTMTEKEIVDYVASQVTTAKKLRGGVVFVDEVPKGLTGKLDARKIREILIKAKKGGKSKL
ATP-dependent 6-phosphofructokinase (Trypanosoma brucei brucei), sequence (O15648 whole entry, looked up): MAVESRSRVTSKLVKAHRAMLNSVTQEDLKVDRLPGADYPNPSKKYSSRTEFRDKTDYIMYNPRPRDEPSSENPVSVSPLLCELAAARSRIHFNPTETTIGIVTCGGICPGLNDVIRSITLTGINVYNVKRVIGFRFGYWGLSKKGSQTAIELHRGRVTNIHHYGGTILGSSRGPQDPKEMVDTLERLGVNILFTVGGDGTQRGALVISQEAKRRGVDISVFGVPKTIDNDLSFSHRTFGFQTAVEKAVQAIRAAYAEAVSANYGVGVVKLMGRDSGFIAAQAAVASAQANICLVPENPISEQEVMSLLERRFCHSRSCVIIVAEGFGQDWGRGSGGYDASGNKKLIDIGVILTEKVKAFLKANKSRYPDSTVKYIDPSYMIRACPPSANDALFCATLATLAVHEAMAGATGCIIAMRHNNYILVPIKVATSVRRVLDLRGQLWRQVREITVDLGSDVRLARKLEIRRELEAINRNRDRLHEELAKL

C[C@H](N)Cc1ccccc1
inactive: outcome [1] | Potency [2] | Potency [3] | activity, negative = inhibition ([4]; parasite line A) -1.91% | activity, negative = inhibition ([4]; parasite line B) -0.429% | Potency (ATS189) | Potency (C2A) | Potency (CP191) | Potency (CP192) | Potency (CP201) | Potency (CP215) | Potency (CP237) | Potency (CP238) | Potency (CP268) | Potency (CP269) | Potency (CP286) | Potency (CP325) | Potency (CP329) | Potency (FAB9) | Potency (JCK) | Potency (PC49)

Cc1cc(C)cc(C(=O)OC2CC3CCC(C2)N3C)c1 (stereo unspecified)
inactive: outcome [1] | Potency [2] | Potency [3] | activity, negative = inhibition ([4]; parasite line A) -5.04% | activity, negative = inhibition ([4]; parasite line B) 8.93% | Potency (ATS189) | Potency (C2A) | Potency (CP191) | Potency (CP192) | Potency (CP201) | Potency (CP215) | Potency (CP237) | Potency (CP238) | Potency (CP268) | Potency (CP269) | Potency (CP286) | Potency (CP325) | Potency (CP329) | Potency (FAB9) | Potency (JCK) | Potency (PC49)

CC(C)CC(NC(=O)C(COC(C)(C)C)NC(=O)C(Cc1ccc(O)cc1)NC(=O)C(CO)NC(=O)C(Cc1c[nH]c2ccccc12)NC(=O)C(Cc1cnc[nH]1)NC(=O)C1CCC(=O)N1)C(=O)NC(CCCN=C(N)N)C(=O)N1CCCC1C(=O)NNC(N)=O (stereo unspecified)
inactive: outcome [1]

CCOC(=O)/C=C(C)/C=C/CC(C)CCCC(C)C (stereo unspecified)
inactive: outcome [1] | Potency [2] | Potency [3] | activity, negative = inhibition ([4]; parasite line A) -0.0375% | activity, negative = inhibition ([4]; parasite line B) 8.06% | Potency (ATS189) | Potency (C2A) | Potency (CP191) | Potency (CP192) | Potency (CP201) | Potency (CP215) | Potency (CP237) | Potency (CP238) | Potency (CP268) | Potency (CP269) | Potency (CP286) | Potency (CP325) | Potency (CP329) | Potency (FAB9) | Potency (JCK) | Potency (PC49)

[S]=[Sb][S][Sb]=[S]
inactive: outcome [1] | Potency [2] | Potency [3] | activity, negative = inhibition ([4]; parasite line A) 8.49% | activity, negative = inhibition ([4]; parasite line B) 1.29% | Potency (ATS189) | Potency (C2A) | Potency (CP191) | Potency (CP192) | Potency (CP201) | Potency (CP215) | Potency (CP237) | Potency (CP238) | Potency (CP268) | Potency (CP269) | Potency (CP286) | Potency (CP325) | Potency (CP329) | Potency (FAB9) | Potency (JCK) | Potency (PC49)

CCNC(=O)[C@@H]1CCCN1C(=O)[C@H](CCCN=C(N)N)NC(=O)[C@H](CC(C)C)NC(=O)[C@@H](Cc1c[nH]c2ccccc12)NC(=O)[C@H](Cc1ccc(O)cc1)NC(=O)[C@H](CO)NC(=O)[C@H](Cc1c[nH]c2ccccc12)NC(=O)[C@H](Cc1cnc[nH]1)NC(=O)[C@@H]1CCC(=O)N1
inactive: outcome [1]

— PubChem BioAssay (NCATS)
